Results from PubChem BioAssay (EPA / NIEHS).
The source made the active and inactive calls. How the source made its calls: active means hit-call score of the fitted dose curve at least 0.9, where 1 is the maximum; inactive means score below 0.9.

Legend:
[1] = BSK_CASM3C_SRB: Viability Assessment in the BioMAP Diversity Plus: CASM3C Assay (AID 2283050); conditions: primary human coronary artery smooth muscle cells;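 further: cells exposed to compound for 24 h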
[2] = read-out: Thrombomodulin, THBD (gene 7056); experiment: BSK_CASM3C_Thrombomodulin: BioMAP Diversity Plus: CASM3C Assay for Thrombomodulin Biomarker Activity (AID 2283051); conditions: primary human coronary artery smooth muscle cells; actives raise or lower the signal;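 further: thrombomodulin protein level measured by ELISA 24 h after dosing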
[3] = read-out: Tissue Factor, F3 (gene 2152); experiment: BSK_CASM3C_TissueFactor: BioMAP Diversity Plus: CASM3C Assay for Tissue Factor Biomarker Activity (AID 2283052); conditions: primary human coronary artery smooth muscle cells; actives raise or lower the signal;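 further: cell surface tissue factor protein level read by ELISA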
[4] = read-out: Interferon-gamma inducible Protein 10 (IP10), CXCL10 (gene 3627); experiment: BSK_hDFCGF_IP10: BioMAP Diversity Plus: hDFCGF Assay for Interferon-gamma inducible Protein 10 (IP10) Biomarker Activity (AID 2283053); conditions: primary human foreskin fibroblasts; actives raise or lower the signal
Summary of the method: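 ELISA quantification of IP-10 after a 24 h chemical exposure of human dermal foreskin fibroblast primary cultures. Both increases and decreases versus DMSO fitted.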

[5] = read-out: Urokinase-type plasminogen activator receptor (uPAR), PLAUR (gene 5329); experiment: BSK_CASM3C_uPAR: BioMAP Diversity Plus: CASM3C Assay for Urokinase-type plasminogen activator receptor (uPAR) Biomarker Activity (AID 2283054); conditions: primary human coronary artery smooth muscle cells; actives raise or lower the signal;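 further: cell-surface uPAR protein level quantified by ELISA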
[6] = read-out: Vascular cell adhesion molecule 1 (VCAM1), VCAM1 (gene 7412); experiment: BSK_CASM3C_VCAM1: BioMAP Diversity Plus: CASM3C Assay for Vascular cell adhesion molecule 1 (VCAM1) Biomarker Activity (AID 2283055); conditions: primary human coronary artery smooth muscle cells; actives raise or lower the signal;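 further: VCAM-1 protein level quantified by ELISA on the cells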
[7] = read-out: Collagen III, COL3A1 (gene 1281); experiment: BSK_hDFCGF_CollagenIII: BioMAP Diversity Plus: hDFCGF Assay for Collagen III Biomarker Activity (AID 2283056); conditions: primary human foreskin fibroblasts; actives raise or lower the signal
Summary of the method: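 Cells: human foreskin fibroblasts, primary. Dosing followed by 24 h incubation, then ELISA for collagen III. Both increases and decreases scored relative to DMSO.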

[8] = read-out: Interleukin-8 (IL8), CXCL8 (gene 3576); experiment: BSK_hDFCGF_IL8: BioMAP Diversity Plus: hDFCGF Assay for Interleukin-8 (IL8) Biomarker Activity (AID 2283058); conditions: primary human foreskin fibroblasts; actives raise or lower the signal
Summary of the method: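 IL-8 levels from compound-treated primary human fibroblasts were read by ELISA at 24 h, with DMSO serving as baseline for bidirectional fitting.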

[9] = BSK_hDFCGF_Proliferation: Cell Proliferation Assessment in the BioMAP Diversity Plus: hDFCGF Assay (AID 2283059); conditions: primary human foreskin fibroblasts;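 further: curves fitted for both rise and fall of signal versus DMSO baseline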
Summary of the method: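 Total protein read at 560 nm after 0.1% SRB staining of TCA-fixed human skin fibroblasts, […]. Activity is fitted in both directions relative to DMSO as baseline.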

[10] = read-out: Macrophage colony-stimulating factor (MCSF), CSF1 (gene 1435); experiment: BSK_hDFCGF_MCSF: BioMAP Diversity Plus: hDFCGF Assay for Macrophage colony-stimulating factor (MCSF) Biomarker Activity (AID 2283060); conditions: primary human foreskin fibroblasts; actives raise or lower the signal
Summary of the method: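 M-CSF levels, determined by ELISA, are taken at 24 h after dosing human skin fibroblasts. Responses in either direction are fitted with DMSO serving as the baseline.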

[11] = BSK_hDFCGF_SRB: Viability Assessment in the BioMAP Diversity Plus: hDFCGF Assay (AID 2283061); conditions: primary human foreskin fibroblasts;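 further: cells exposed to compound for 24 h before the read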
Summary of the method: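 Cells were dosed with test chemical, cultured 24 h, fixed with 10% TCA, then stained with 0.1% SRB and read at 560 nm. The fibroblasts were human foreskin primary cells, and DMSO served as baseline.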

[12] = read-out: TIMP metallopeptidase inhibitor 1 (TIMP1), TIMP1 (gene 7076); experiment: BSK_hDFCGF_TIMP1: BioMAP Diversity Plus: hDFCGF Assay for TIMP metallopeptidase inhibitor 1 (TIMP1) Biomarker Activity (AID 2283062); conditions: primary human foreskin fibroblasts; actives raise or lower the signal
Summary of the method: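 Fibroblasts from human foreskin are treated with test chemical and harvested at 24 h. TIMP-1 is quantified by ELISA, and gain or loss of signal is scored against DMSO.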

[13] = read-out: Monokine induced gamma interferon (MIG), CXCL9 (gene 4283); experiment: BSK_hDFCGF_MIG: BioMAP Diversity Plus: hDFCGF Assay for Monokine induced gamma interferon (MIG) Biomarker Activity (AID 2283063); conditions: primary human foreskin fibroblasts; actives raise or lower the signal
Summary of the method: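 MIG signal, determined by ELISA, reflects 24 h chemical exposure of human skin primary fibroblasts. DMSO serves as negative control and baseline.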

[14] = read-out: Matrix Metallopeptidase 1 (MMP1), MMP1 (gene 4312); experiment: BSK_hDFCGF_MMP1: BioMAP Diversity Plus: hDFCGF Assay for Matrix Metallopeptidase 1 (MMP1) Biomarker Activity (AID 2283064); conditions: primary human foreskin fibroblasts; actives raise or lower the signal
Summary of the method: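 Human foreskin fibroblasts exposed to chemical for 24 h; MMP1 detected by ELISA, with DMSO as baseline for bidirectional fitting.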

[15] = read-out: Vascular cell adhesion molecule 1 (VCAM1), VCAM1 (gene 7412); experiment: BSK_hDFCGF_VCAM1: BioMAP Diversity Plus: hDFCGF Assay for Vascular cell adhesion molecule 1 (VCAM1) Biomarker Activity (AID 2283065); conditions: primary human foreskin fibroblasts; actives raise or lower the signal
Summary of the method: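 Cells are dosed, cultured for 24 h, then VCAM-1 is quantified by ELISA; signal increases and decreases are both fitted relative to DMSO.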

[16] = read-out: Plasminogen activator inhibitor-1 (PAI1), SERPINE1 (gene 5054); experiment: BSK_hDFCGF_PAI1: BioMAP Diversity Plus: hDFCGF Assay for Plasminogen activator inhibitor-1 (PAI1) Biomarker Activity (AID 2283066); conditions: primary human foreskin fibroblasts; actives raise or lower the signal
Summary of the method: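 PAI-1 levels in human dermal foreskin fibroblasts were quantified by ELISA 24 h after dosing, with gain or loss analysed against DMSO. Overt cytotoxicity was checked by sulforhodamine B total-protein staining in parallel cultures.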

[17] = read-out: Intercellular Adhesion Molecule 1 (ICAM1), ICAM1 (gene 3383); experiment: BSK_KF3CT_ICAM1: BioMAP Diversity Plus: KF3CT Assay for Intercellular Adhesion Molecule 1 (ICAM1) Biomarker Activity (AID 2283067); conditions: primary human keratinocytes with fibroblasts; actives raise or lower the signal
Summary of the method: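 Dose the keratinocyte/fibroblast co-culture, wait 24 h, measure ICAM-1 by ELISA, then fit increases or decreases against DMSO. Cytotoxicity is checked in parallel cultures by SRB total-protein staining.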

[18] = BSK_KF3CT_SRB: Viability Assessment in the BioMAP Diversity Plus: KF3CT Assay (AID 2283069); conditions: primary human keratinocytes with fibroblasts;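 further: fitted for both signal gain and loss against DMSO baseline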
Summary of the method: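 Overt cytotoxicity is assessed as total protein by sulforhodamine B staining in parallel human skin co-cultures at 24 h after dosing. DMSO serves as negative control and baseline.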

[19] = read-out: Interferon-gamma inducible Protein 10 (IP10), CXCL10 (gene 3627); experiment: BSK_KF3CT_IP10: BioMAP Diversity Plus: KF3CT Assay for Interferon-gamma inducible Protein 10 (IP10) Biomarker Activity (AID 2283068); conditions: primary human keratinocytes with fibroblasts; actives raise or lower the signal
Summary of the method: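 Human keratinocyte plus foreskin fibroblast primary co-culture exposed to test chemical for 24 h; IP-10 measured by ELISA. Concentration-response fitted bidirectionally against DMSO control as baseline.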

Measured: outcome

FC(F)=C(F)C(F)(F)C(F)(F)C(F)(F)C(F)(F)C(F)(F)C(F)(F)F
not listed: [19]
inactive: all other assays above

O=S(=O)(O)c1ccc(N=Nc2c(O)ccc3cc(S(=O)(=O)O)ccc23)cc1
not listed: [19]
inactive: all other assays above

OCCNCCO
inactive: all assays above
